Assay results published in PubChem BioAssay (NCI).
This is part of a sample that, as a whole, favours compounds with a hit. Of some 83,000 tested, about 20% had one in any assay.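 How to read the values: 0–100, growth inhibition (40 = 60% inhibited); 0, no net growth; -100 to 0, cell death (-40 = 40% of starting cells died; -100 = all dead).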 A number with no mark means an inactive call. Calls of active or inactive are those of the source. The calls were made as follows: active = growth percent below 10; inactive = the rest.

What was measured:
Experiment in all cases: NCI-60 one-dose screen, 48 h (100 = growth as untreated, 0 = no growth, -100 = all killed)
Details in all cases: 10 µM unless noted
SR leukemia = test system: SR leukemia
RPMI-8226 leukemia = test system: RPMI-8226 leukemia
OVCAR-8 ovarian = test system: OVCAR-8 ovarian
OVCAR-5 ovarian = test system: OVCAR-5 ovarian
OVCAR-4 ovarian = test system: OVCAR-4 ovarian
SK-OV-3 ovarian = test system: SK-OV-3 ovarian
IGROV1 ovarian = test system: IGROV1 ovarian
OVCAR-3 ovarian = test system: OVCAR-3 ovarian
HS 578T breast = test system: HS 578T breast
NCI/ADR-RES ovarian = test system: NCI/ADR-RES ovarian
T-47D breast = test system: T-47D breast
BT-549 breast = test system: BT-549 breast
MDA-MB-435 melanoma = test system: MDA-MB-435 melanoma
SW-620 colon = test system: SW-620 colon
MCF7 breast = test system: MCF7 breast
HCC-2998 colon = test system: HCC-2998 colon
KM12 colon = test system: KM12 colon
HCT-116 colon = test system: HCT-116 colon

| Structure (SMILES) | growth (SR leukemia) | growth (RPMI-8226 leukemia) | growth (OVCAR-8 ovarian) | growth (OVCAR-5 ovarian) | growth (OVCAR-4 ovarian) | growth (SK-OV-3 ovarian) | growth (IGROV1 ovarian) | growth (OVCAR-3 ovarian) | growth (HS 578T breast) | growth (NCI/ADR-RES ovarian) | growth (T-47D breast) | growth (BT-549 breast) | growth (MDA-MB-435 melanoma) | growth (SW-620 colon) | growth (MCF7 breast) | growth (HCC-2998 colon) | growth (KM12 colon) | growth (HCT-116 colon) |
| --- | --- | --- | --- | --- | --- | --- | --- | --- | --- | --- | --- | --- | --- | --- | --- | --- | --- | --- |
| CCCN1[C@@H]2CC[C@H]1/C(=C\c1ccc(OC)c(OC)c1)C(=O)/C2=C/c1ccc(OC)c(OC)c1 | 26.8% | 9.06% (active) | 35.5% | 78.2% | 46% | 66.2% | 56.8% | 56.9% | 54.2% | 42% | 25.1% | 51.8% | 39.6% | 43% | 30.2% | 86.7% | 54.6% |  |
| COc1cc(/C=C2\COc3ccc(-c4ccccc4)cc3C2=O)cc(OC)c1 | 58.5% | 3.36% (active) | 56.2% | 106% | 63.8% | 108% | 90.8% | 69% | 92.9% | 61% | 70.3% | 74.7% | 66% | 62.8% | 57.3% |  | 68.5% | 62.1% |
| COc1ccc(/C=C/c2nc(Nc3cccc(NC(C)=O)c3)c3ccccc3n2)cc1 | 64.7% | 89.3% | 84.5% | 86.8% | 104% | 99.5% | 99.7% | 97.7% | 89.1% | 90% | 70% | 92.1% | 85.2% | 92.1% | 49.9% | 88.4% | 83.2% |  |
| CNC(=O)c1cncc(Cn2nc(C)c(NC(=O)c3ccc(COc4ccc(C(F)(F)F)cc4C)cc3)c2C)c1 | 25% | 42.7% | 55% | 98.1% | 43.5% | 76.7% | 62.7% | 41% | 92.7% | 96.4% | 29.7% | 32.4% | 66.6% | 102% | 37.5% | 77.8% | 74.8% |  |
| Cc1cc2cc3ccc(N(C)C)cc3nc2cc1N | -2.93% (active) | -19.1% (active) | -2.19% (active) | 3.07% (active) | -11.9% (active) | -8.06% (active) | -1.84% (active) | -24.7% (active) | -32.5% (active) | 42.4% | -9.44% (active) | 20.7% | 5.71% (active) | -37.9% (active) | -4.08% (active) |  | -20.7% (active) | -20% (active) |
| CN1CCN(C(=O)[C@]23CCC(C)(C)C[C@H]2C2=CC[C@@H]4[C@@]5(C)C/C(=C/c6cccnc6)C(=O)C(C)(C)[C@@H]5CC[C@@]4(C)[C@]2(C)CC3)CC1 | 15.5% | 19.1% | 54% | 100% | 58.1% | 83.8% | 85.6% | 52.7% | 54.2% | 59.1% | 34.5% | 82% | 59.1% | 44.6% | 22.9% | 66.6% | 55.1% | 20% |
| CC(=O)N1N=C(c2ccc(-n3ccc(C(F)(F)F)n3)c(F)c2)CC1c1ccc[nH]1 (stereo unspecified) | 92.8% | 80.8% | 98.9% | 105% | 102% | 118% | 112% | 107% | 106% | 104% | 91.9% | 111% | 99.8% | 107% | 92.8% | 111% | 101% |  |
| N=C(N)c1ccc(OCCCCCCCCCCOc2ccc(C(=N)N)cc2)cc1 | -60.4% (active) | -59.8% (active) | -74.5% (active) | -91.5% (active) | -95.8% (active) | -91.4% (active) | -80.7% (active) | -92.4% (active) | -56.9% (active) | 87.1% | -59.1% (active) | -84.5% (active) | -94.6% (active) | -91.3% (active) | -71.7% (active) | -94.9% (active) | -87.9% (active) |  |
| C=C1C(=O)O[C@H]2[C@H]1CC/C(COC(=O)NCc1c[nH]c3ccc(F)cc13)=C\CC[C@@]1(C)O[C@@H]21 | 13% | -24.4% (active) | 0.654% (active) | -30.6% (active) | 11.9% | 93.7% | -46.7% (active) | -75.6% (active) | 50% | 59.7% | -58.3% (active) | -51.6% (active) | -63.5% (active) | -72.4% (active) | 22.4% | 68.3% | 33.5% |  |
| Cc1cccc(NC(=O)Nc2ccc(-c3ccc4c(c3)NC(=O)/C4=C\c3ccc[nH]3)cc2)c1 | 23.6% | 91.4% | 105% | 96.3% | 73.4% | 90.5% | 78% | 103% | 95.7% | 93.8% | 39.1% | 102% | 78.8% | 73% | 15.3% | 99% | 19.4% |  |
| N#C/C(=C\c1ccc(Cl)cc1)n1nnc2cc(F)c(F)cc21 | 5.64% (active) | -34.1% (active) | 13.3% | 22.2% | 17.6% | 88.7% | 6.69% (active) | -0.889% (active) | 13.6% | 17.6% | 19.8% | 11.7% | 5.95% (active) | -15% (active) | 12% | 16.8% | 16.2% |  |
| Oc1c(Cl)cc(Cl)c(Cl)c1CNCCNCc1c(O)c(Cl)cc(Cl)c1Cl | 1.15% (active) | 18% | 11.3% | 54% | 22.6% | 22% | 16.4% | 19.1% | 57.7% | 4.33% (active) | 20.2% |  | 37.1% | 31.5% | 15.6% | 25.2% | 24% | 13.9% |
| COc1cc(CC(=O)c2ccc(O)c(OC)c2)ccc1O | 90.1% | 97.9% | 97.9% | 97.9% | 103% | 99.7% | 111% | 105% | 98.5% |  | 89.6% | 110% | 112% | 102% | 96.9% | 103% | 103% | 100% |
| C=CC(=O)N[C@@H](/C=C/C(=O)OCC)Cc1ccc(-c2cc(Cl)cc(Cl)c2)cc1 | 7.26% (active) | -2.44% (active) | 16.8% | 55.8% | 10.7% | 26.7% | 36.2% | 13.5% |  | 8.7% (active) | -4.93% (active) | 4.23% (active) | 1.71% (active) | 11.7% | 4.06% (active) | 41.6% | 24.2% | 11.1% |
| COc1cc2nc(-c3ccc(Cl)cc3)cc(OCCCN3CCC(O)CC3)c2cc1OC | 15.9% | 23.2% | 42.9% | 45.8% | 68.7% | 74.3% | 33.2% | 71.7% | 66.9% |  | 44.3% | 34.9% | -10.7% (active) | 51.2% | 48.9% | 69.9% |  | 17.9% |
| c1ccc2cc(Cn3c(-c4cccc5ccccc45)[n+](Cc4ccc5ccccc5c4)c4c5ccccc5c5ccccc5c43)ccc2c1 | -56% (active) | -38.7% (active) | -67% (active) | -76.7% (active) | -80% (active) | -79.4% (active) | -71.8% (active) | -89.4% (active) | -42.1% (active) |  | -70.8% (active) | -70.5% (active) | -83.7% (active) | -78.2% (active) | -64.7% (active) | -84.7% (active) | -82.2% (active) | -73.5% (active) |
| COc1ccc(C(C)=O)c(OC)c1 | 119% | 100% | 109% | 90.2% | 103% | 105% | 127% | 117% | 113% |  | 108% | 106% | 119% | 106% | 92% | 105% | 110% | 103% |
| Nc1c(C(=O)Nc2ccnc3ccccc23)sc2nc3c(cc12)CN(Cc1ccccc1)CC3 | 35.5% | 38.8% | 69.5% | 94.1% | 78.6% | 98.9% | 86.4% | 85.1% | 89.9% |  | 38.5% | 30.8% | 73.6% | 95.3% | 68.9% | 103% | 79.7% | 45% |
